Here are results for four compounds from PubChem BioAssay (EPA / NIEHS).

Molecules are shown by their SMILES. Some compounds were tested as several samples or in several runs, with calls that do not always agree. Active and inactive are the calls of the source. How the source made its calls: active means hit-call score of the fitted dose curve at least 0.9, where 1 is the maximum; inactive means score below 0.9.

Assay [1] can be described thus: ATG_M_32_CIS: Attagene CIS-FACTORIAL HepG2 Assay for M32 Transcription Factor (Internal Marker) (AID 2282949).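 Further: background control marker of the multiplexed CIS panel rather than a real target.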 To be noted: HepG2 Attagene cis-factorial M32 reporter, mRNA; actives raise or lower the signal. In outline: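 HepG2 cells transiently transfected with multiplexed cis-regulated reporter units, dosed 24 h. Reporter mRNA quantified by RT-PCR, 6-FAM labelling, HpaI digestion and capillary electrophoresis; bidirectional fit vs DMSO.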

Assay [2] is described as follows: ATG_M_06_CIS: Attagene CIS-FACTORIAL HepG2 Assay for M06 Transcription Factor (Internal Marker) (AID 2282950). To be noted: HepG2 Attagene CIS-FACTORIAL M06 internal marker reporter; actives raise or lower the signal. In a few lines: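 HepG2 cells transiently transfected with cis-regulated multiple reporter transcription units were exposed to chemical for 24 h; reporter mRNA was quantified by RT-PCR, 6-FAM primer labelling, HpaI digestion and capillary electrophoresis, fitted bidirectionally against DMSO.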

The target in assay [3] is Hypoxia-inducible factor 1-alpha (Homo sapiens) (UniProt Q16665). Kind of assay: ATG_HIF1a_CIS: Attagene CIS-FACTORIAL HepG2 Assay for human Hypoxia Inducible Factor 1 (HIF1A) (AID 2282951). To be noted: HepG2 Attagene cis-factorial HIF1a reporter transcription; actives raise or lower the signal. In outline: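 In this multiplexed cell assay, HepG2 cells bearing transfected cis reporters are dosed for 24 h and reporter mRNA is read by RT-PCR plus capillary electrophoresis; signal increases and decreases are both scored against DMSO.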

The target of assay [4] is Hepatocyte nuclear factor 6 (Homo sapiens) (UniProt Q9UBC0). Kind of assay: ATG_HNF6_CIS: Attagene CIS-FACTORIAL HepG2 Assay for human Hepatocyte Nuclear Factor 6 (HNF6) (AID 2282952). Conditions: HepG2 Attagene cis-factorial HNF6 reporter transcription; actives raise or lower the signal. In a few lines: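 HepG2 cells transiently transfected with cis-element-driven multiplexed reporter units measuring endogenous transcription factor activity. After 24 h exposure, reporter mRNA quantified by RT-PCR, FAM-labelled fragments and capillary electrophoresis; bidirectional fitting versus DMSO.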

For assay [5], the target named is Heat shock factor protein 1 (Homo sapiens) (UniProt Q00613). The assay can be described thus: ATG_HSE_CIS: Attagene CIS-FACTORIAL HepG2 Assay for human Heat Shock Transcription Factor 1 (HSE) (AID 2282953). To be noted: HepG2 HSE cis-reporter, Attagene RNA transcription; actives raise or lower the signal. In a few lines: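 HepG2 cells transiently transfected with multiple reporter transcription units under cis-regulatory promoter control, measuring endogenous transcription factor activity. After 24 h chemical exposure, reporter mRNA quantified by RT-PCR, fluorescent labelling, HpaI digestion and capillary electrophoresis; bidirectional fit versus DMSO.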

A short description of assay [6]: ATG_MRE_CIS: Attagene CIS-FACTORIAL HepG2 Assay for human Metal Responsive Element (MRE) (AID 2282954). Conditions: HepG2 MRE cis-reporter transcription, Attagene multiplex; actives raise or lower the signal. In a few lines: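 Step one: transfect HepG2 with cis-regulated reporter units. Step two: dose 24 h. Step three: isolate RNA, RT-PCR, 6-FAM label, HpaI digest, capillary electrophoresis. Fit bidirectionally to DMSO.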

Assay [7] addresses Paired box protein Pax-6 (Homo sapiens) (UniProt P26367). The assay can be described thus: ATG_Pax6_CIS: Attagene CIS-FACTORIAL HepG2 Assay for human Paired Box 6 (PAX6) (AID 2282956). To be noted: HepG2 CIS-FACTORIAL PAX6 reporter transcription, RNA readout; actives raise or lower the signal. In outline: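 HepG2 cells transiently transfected with multiplexed cis-promoter reporter units (endogenous TF activity) were dosed for 24 h. Reporter mRNA was quantified by RT-PCR, 6-FAM labeling, HpaI digestion and capillary electrophoresis; bidirectional fitting versus DMSO baseline.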

Assay [8] can be described thus: ATG_PXRE_CIS: Attagene CIS-FACTORIAL HepG2 Assay for human Pregnane X Receptor Element (PXRE) (AID 2282957). Conditions: HepG2 Attagene CIS-FACTORIAL PXRE reporter, mRNA; actives raise or lower the signal. In outline: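 HepG2 cells transiently transfected with cis-element-driven multiplexed reporter units; after 24 h chemical exposure, reporter mRNA measured by RT-PCR, 6-FAM labelling, HpaI digestion and capillary electrophoresis. Bidirectional fitting relative to DMSO.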

Assay [9] can be described thus: ATG_PPRE_CIS: Attagene CIS-FACTORIAL HepG2 Assay for human Peroxisome Proliferator-activated Response Element (PPRE) (AID 2282958). To be noted: HepG2 PPRE cis-element reporter, Attagene transcription factor profiling; actives raise or lower the signal. In a few lines:
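Multiplexed reporter transcription units under cis-regulatory promoters were transfected into HepG2 cells to capture endogenous factor activity. A 24 h incubation preceded RNA isolation and fluorescent RT-PCR fragment analysis.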

Assay [10] is described as follows: ATG_Sox_CIS: Attagene CIS-FACTORIAL HepG2 Assay for human SRY-box transcription factor (SOX) (AID 2282960). To be noted: HepG2 Attagene cis-factorial SOX reporter, mRNA; actives raise or lower the signal. In a few lines:
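After 24 h of chemical treatment, transfected HepG2 reporter cells are lysed for total RNA. Transcript levels come from RT-PCR with labelled primer extension and capillary electrophoresis, analysed bidirectionally versus DMSO.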

The target of assay [11] is Transcription factor Sp1 (Homo sapiens) (UniProt P08047). The assay can be described thus: ATG_Sp1_CIS: Attagene CIS-FACTORIAL HepG2 Assay for human Specificity Protein 1 (Sp1) (AID 2282961). To be noted: HepG2 Sp1 cis-reporter transcription, actives raise or lower the signal. In a few lines:
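Sp1-driven reporter mRNA, read as capillary electrophoresis fluorescence after RT-PCR, in transiently transfected HepG2 cells dosed for 24 h; signal change in either direction relative to DMSO.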

The nature of assay [12]: ATG_SREBP_CIS: Attagene CIS-FACTORIAL HepG2 Assay for human Sterol Regulatory Element Binding (SREBP) (AID 2282962). To be noted: HepG2 Attagene cis-factorial SREBP reporter, mRNA; actives raise or lower the signal. In outline: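 HepG2 cells transiently transfected with multiplexed cis-element reporter units report endogenous transcription factor activity. After 24 h of chemical exposure, reporter mRNA was quantified by RT-PCR, 6-FAM labelling, HpaI digestion and capillary electrophoresis; bidirectional fits used DMSO as baseline.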

Assay [13] concerns the target Signal transducer and activator of transcription 3 (Homo sapiens) (UniProt P40763). Kind of assay: ATG_STAT3_CIS: Attagene CIS-FACTORIAL HepG2 Assay for human Signal Transducer and Activator of Transcription 3 (STAT3) (AID 2282963). Conditions: HepG2, Attagene cis-factorial STAT3 reporter transcription; actives raise or lower the signal. In a few lines:
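Transcript-level reporter assay. HepG2 transient MRTU transfection, 24 h exposure, fluorescence detection after RT-PCR and CE; DMSO baseline.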

Assay [14] in a line: ATG_TA_CIS: Attagene CIS-FACTORIAL HepG2 Assay for human TA Basal Promoter (AID 2282964). Conditions: HepG2 Attagene CIS-factorial TA basal promoter reporter; actives raise or lower the signal. In a few lines:
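HepG2 cells transiently transfected with multiplexed cis-promoter reporter units, dosed 24 h. Reporter mRNA measured by RT-PCR, 6-FAM labelling, HpaI digestion and capillary electrophoresis; bidirectional fit versus DMSO baseline, serving as background control.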

Assay [15] can be described thus: ATG_TCF_b_cat_CIS: Attagene CIS-FACTORIAL HepG2 Assay for human T-Cell-Factor with beta-catenin (TCF/b-cat) (AID 2282965). Conditions: HepG2 TCF/beta-catenin cis-reporter transcription, actives raise or lower the signal. In a few lines:
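Using capillary electrophoresis as the read-out, labelled reporter cDNA fragments from transiently transfected HepG2 were sized and quantified. Exposure lasted 24 hours; activity in either direction was referenced to DMSO.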

Assay [16] is described as follows: ATG_TAL_CIS: Attagene CIS-FACTORIAL HepG2 Assay for human TAL Basal Promoter (AID 2282966).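 Further: background control endpoint measuring basal TAL promoter reporter mRNA not a specific factor.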 Conditions: HepG2 Attagene cis-factorial TAL promoter reporter; actives raise or lower the signal. In outline:
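HepG2 cells transiently transfected with multiplexed cis-promoter reporter units, dosed 24 h. Reporter mRNA quantified by RT-PCR, 6-FAM labelling, HpaI digestion and capillary electrophoresis; TAL basal promoter serves as background control, fitted bidirectionally versus DMSO.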

Assay [17] in a line: ATG_TGFb_CIS: Attagene CIS-FACTORIAL HepG2 Assay for human Transforming Growth Factor (TGF) (AID 2282967). To be noted: HepG2 Attagene CIS TGFb reporter, mRNA transcription; actives raise or lower the signal. In outline: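 HepG2 cells transiently transfected with cis-promoter-driven multiplexed reporter units; 24 h compound exposure. Reporter mRNA measured by RT-PCR, 6-FAM labeling, HpaI digestion and capillary electrophoresis; bidirectional fit versus DMSO baseline.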

Assay [18] is described as follows: ATG_RORE_CIS: Attagene CIS-FACTORIAL HepG2 Assay for human RAR-related Orphan Receptor Element (RORE) (AID 2282959). Conditions: HepG2 Attagene cis-factorial RORE reporter, mRNA; actives raise or lower the signal. In a few lines:
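Fluorescence intensity of reporter-specific cDNA fragments, separated by capillary electrophoresis, gives the signal. Source: HepG2 liver cells transiently transfected with cis-element reporters and exposed 24 h; DMSO-normalized bidirectional fit.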

Assay [19] is described as follows: ATG_VDRE_CIS: Attagene CIS-FACTORIAL HepG2 Assay for human Vitamin D Receptor Element (VDRE) (AID 2282968). Conditions: HepG2 VDRE cis-reporter transcription, actives raise or lower the signal. In outline:
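RT-PCR/CE readout of reporter mRNA; HepG2, transient transfection, 24 h dosing; DMSO baseline; bidirectional analysis.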

The nature of assay [20]: ATG_PBREM_CIS: Attagene CIS-FACTORIAL HepG2 Assay for human Phenobarbital-responsive Enhancer Module (PBREM) (AID 2282955). Conditions: HepG2 PBREM cis-reporter, Attagene multiplexed transcription; actives raise or lower the signal. In outline: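 After a 24 h incubation with test chemical, transfected HepG2 cells yield total RNA; reporter-specific RT-PCR products are fluorescently labelled, HpaI-digested and resolved by capillary electrophoresis against ROX size standards.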

Sequence of Signal transducer and activator of transcription 3 (Homo sapiens) (P40763 whole entry, looked up): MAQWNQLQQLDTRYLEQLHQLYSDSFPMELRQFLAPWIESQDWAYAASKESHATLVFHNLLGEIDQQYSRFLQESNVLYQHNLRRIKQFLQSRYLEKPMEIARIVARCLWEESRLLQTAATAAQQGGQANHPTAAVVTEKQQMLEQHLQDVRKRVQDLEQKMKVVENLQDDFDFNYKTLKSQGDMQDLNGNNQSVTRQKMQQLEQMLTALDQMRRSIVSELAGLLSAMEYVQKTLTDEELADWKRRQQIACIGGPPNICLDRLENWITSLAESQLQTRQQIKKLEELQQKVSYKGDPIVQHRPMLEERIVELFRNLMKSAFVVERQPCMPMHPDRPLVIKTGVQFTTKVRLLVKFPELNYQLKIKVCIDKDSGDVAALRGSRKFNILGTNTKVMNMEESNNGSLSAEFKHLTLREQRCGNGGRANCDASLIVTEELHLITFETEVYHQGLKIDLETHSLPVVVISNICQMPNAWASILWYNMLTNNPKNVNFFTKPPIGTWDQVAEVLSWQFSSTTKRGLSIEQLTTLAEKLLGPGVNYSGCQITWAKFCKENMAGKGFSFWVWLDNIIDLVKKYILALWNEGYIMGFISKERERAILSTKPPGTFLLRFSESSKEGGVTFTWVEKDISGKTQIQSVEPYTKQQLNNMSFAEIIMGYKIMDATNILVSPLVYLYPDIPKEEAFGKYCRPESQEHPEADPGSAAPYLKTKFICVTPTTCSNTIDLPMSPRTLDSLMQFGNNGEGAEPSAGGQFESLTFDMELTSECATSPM
Sequence of Hepatocyte nuclear factor 6 (Homo sapiens) (Q9UBC0 whole entry, looked up, the tested form may be a part): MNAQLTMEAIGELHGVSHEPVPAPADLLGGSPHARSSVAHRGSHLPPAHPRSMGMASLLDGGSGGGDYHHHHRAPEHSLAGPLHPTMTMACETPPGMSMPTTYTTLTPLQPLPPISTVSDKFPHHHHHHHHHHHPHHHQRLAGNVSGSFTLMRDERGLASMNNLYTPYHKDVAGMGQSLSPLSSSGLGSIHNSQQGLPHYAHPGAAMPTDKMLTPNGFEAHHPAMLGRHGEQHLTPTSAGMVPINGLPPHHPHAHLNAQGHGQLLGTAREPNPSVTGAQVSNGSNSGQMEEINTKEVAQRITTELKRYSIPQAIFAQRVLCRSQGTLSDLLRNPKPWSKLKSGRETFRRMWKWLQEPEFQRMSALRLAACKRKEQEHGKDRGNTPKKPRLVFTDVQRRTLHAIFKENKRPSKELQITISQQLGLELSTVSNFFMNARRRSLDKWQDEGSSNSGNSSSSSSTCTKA
Sequence of Heat shock factor protein 1 (Homo sapiens) (Q00613 whole entry, looked up): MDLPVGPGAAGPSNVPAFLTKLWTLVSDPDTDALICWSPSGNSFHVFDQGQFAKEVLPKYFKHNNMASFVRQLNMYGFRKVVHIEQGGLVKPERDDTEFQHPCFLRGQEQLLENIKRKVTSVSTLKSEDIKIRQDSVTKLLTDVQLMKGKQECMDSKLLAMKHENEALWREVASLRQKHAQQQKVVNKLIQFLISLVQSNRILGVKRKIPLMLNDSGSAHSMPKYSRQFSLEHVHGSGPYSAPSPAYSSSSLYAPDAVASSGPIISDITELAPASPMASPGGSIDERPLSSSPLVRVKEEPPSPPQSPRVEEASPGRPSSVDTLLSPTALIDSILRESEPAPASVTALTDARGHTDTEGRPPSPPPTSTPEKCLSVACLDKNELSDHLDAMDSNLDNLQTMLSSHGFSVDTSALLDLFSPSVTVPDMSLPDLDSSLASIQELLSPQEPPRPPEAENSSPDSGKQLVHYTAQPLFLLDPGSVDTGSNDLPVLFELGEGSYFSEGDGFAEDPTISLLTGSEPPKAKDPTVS
Sequence of Transcription factor Sp1 (Homo sapiens) (P08047 whole entry, looked up): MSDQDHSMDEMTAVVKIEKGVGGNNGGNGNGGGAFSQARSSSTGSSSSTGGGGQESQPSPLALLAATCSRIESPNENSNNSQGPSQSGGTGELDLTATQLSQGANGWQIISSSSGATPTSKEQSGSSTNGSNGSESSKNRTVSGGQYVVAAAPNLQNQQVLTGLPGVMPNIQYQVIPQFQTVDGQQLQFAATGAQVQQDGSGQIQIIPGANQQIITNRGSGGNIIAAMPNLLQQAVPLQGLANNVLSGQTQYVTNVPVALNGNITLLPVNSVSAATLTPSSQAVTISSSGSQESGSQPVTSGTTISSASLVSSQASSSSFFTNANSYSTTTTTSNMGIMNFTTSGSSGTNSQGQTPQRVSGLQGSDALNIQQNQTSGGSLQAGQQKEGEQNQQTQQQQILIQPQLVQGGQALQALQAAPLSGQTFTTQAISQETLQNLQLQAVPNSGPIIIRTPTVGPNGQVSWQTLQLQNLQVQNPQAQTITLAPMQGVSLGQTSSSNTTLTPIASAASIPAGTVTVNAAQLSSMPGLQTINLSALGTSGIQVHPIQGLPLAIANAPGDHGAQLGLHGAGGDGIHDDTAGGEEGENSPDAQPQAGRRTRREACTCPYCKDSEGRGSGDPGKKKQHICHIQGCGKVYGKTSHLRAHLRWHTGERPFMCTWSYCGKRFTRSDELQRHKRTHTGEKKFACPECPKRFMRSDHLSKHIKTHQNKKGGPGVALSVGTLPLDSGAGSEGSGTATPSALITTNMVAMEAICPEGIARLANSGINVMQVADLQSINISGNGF
Sequence of Paired box protein Pax-6 (Homo sapiens) (P26367 whole entry, looked up): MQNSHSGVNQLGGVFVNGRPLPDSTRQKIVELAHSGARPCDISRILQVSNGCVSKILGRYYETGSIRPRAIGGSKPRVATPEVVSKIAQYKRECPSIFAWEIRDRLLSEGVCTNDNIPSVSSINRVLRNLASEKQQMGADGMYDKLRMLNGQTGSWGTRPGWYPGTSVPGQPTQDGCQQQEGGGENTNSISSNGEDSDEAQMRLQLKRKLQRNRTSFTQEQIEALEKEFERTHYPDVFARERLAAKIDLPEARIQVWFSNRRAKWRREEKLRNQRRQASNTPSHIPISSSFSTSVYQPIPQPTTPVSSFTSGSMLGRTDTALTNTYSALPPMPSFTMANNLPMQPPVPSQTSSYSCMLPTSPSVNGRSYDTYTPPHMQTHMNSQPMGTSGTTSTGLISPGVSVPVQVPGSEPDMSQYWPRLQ
Sequence of Hypoxia-inducible factor 1-alpha (Homo sapiens) (Q16665 whole entry, looked up): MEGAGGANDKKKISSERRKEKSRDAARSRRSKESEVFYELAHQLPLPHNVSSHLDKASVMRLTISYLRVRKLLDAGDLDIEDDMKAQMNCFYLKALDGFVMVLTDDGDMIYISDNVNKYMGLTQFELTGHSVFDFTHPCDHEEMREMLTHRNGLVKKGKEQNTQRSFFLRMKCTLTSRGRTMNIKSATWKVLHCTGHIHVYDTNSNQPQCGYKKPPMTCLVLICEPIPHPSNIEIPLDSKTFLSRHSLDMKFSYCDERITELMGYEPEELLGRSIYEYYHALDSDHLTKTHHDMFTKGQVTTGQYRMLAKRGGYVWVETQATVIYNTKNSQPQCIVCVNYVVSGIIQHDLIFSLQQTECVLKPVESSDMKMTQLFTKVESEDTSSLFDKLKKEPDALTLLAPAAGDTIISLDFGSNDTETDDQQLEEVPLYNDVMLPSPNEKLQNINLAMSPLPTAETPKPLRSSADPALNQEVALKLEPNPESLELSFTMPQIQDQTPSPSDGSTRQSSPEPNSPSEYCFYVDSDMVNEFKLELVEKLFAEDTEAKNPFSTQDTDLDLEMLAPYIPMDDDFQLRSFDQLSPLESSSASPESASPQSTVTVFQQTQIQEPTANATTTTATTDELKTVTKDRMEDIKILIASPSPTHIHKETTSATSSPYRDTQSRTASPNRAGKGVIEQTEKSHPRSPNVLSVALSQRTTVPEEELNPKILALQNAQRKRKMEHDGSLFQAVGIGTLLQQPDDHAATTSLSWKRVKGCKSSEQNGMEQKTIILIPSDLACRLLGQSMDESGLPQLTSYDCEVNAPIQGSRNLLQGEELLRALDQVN

With `CNC(=O)CSP(=O)(OC)OC`, the outcome in assay [1], in assay [2], in assay [3], in assay [4], in assay [5] and in assay [6] was inactive. The outcome in [7], in assay [8], in assay [9], in [10], in assay [11] and in [12] was inactive. In addition, the call in assay [13], in [14], in assay [15], in [16] and in assay [17] was inactive.

As for `O=c1[nH]c(=O)n(Cl)c(=O)n1Cl`, the result in [1], in assay [2], in assay [3], in assay [4], in assay [5] and in assay [6] was inactive. Further, the compound was classed as inactive in assay [7], in assay [8], in [10], in [11], in [12] and in assay [13]. Further, the call in [14], in [15], in assay [16] and in assay [17] was inactive. Also, in assay [8], the AC50 (commonly the concentration giving half of the maximal activity seen) was 52.5 µM (active).

Regarding `O=C(NC(=O)c1c(F)cccc1F)Nc1ccc(Cl)cc1`, the compound was called inactive in assay [1], in [2], in assay [3], in [4], in [5] and in [6]. Moreover, the compound was classed as inactive in assay [7], in assay [8], in [9], in assay [18], in assay [10] and in assay [11]. In addition, the outcome in [12], in [13], in assay [14], in [15], in [16] and in [17] was inactive. Besides, the call in [19] was inactive.

On to `CCOP(=S)(OCC)SCSc1cc(Cl)ccc1Cl`, for which the call in assay [1], in assay [2], in assay [3], in assay [4], in [5] and in [6] was inactive. Moreover, the outcome in [20], in [9], in assay [18], in assay [10], in [11] and in assay [13] was inactive. The compound was called inactive in assay [14], in assay [15], in assay [16], in assay [17] and in [19].
